Assay results as given in ChEMBL document CHEMBL3988442, “University of Dundee, Small-Polar-MMV Screening Library” (2021).
Screen size: about 66,000 compounds; about 960 (1.5%) showed an effect of 50% or more. This is one part of a sample in which strong results are shown more often than they occur.

Test system: Trypanosoma brucei
Test: Trypanosoma brucei 72 hour study
Assay type: functional, organism-based
Design: scale not given: in the data most compounds retested in dose-response had high values

COc1ccc(CNC(C)Cn2cccn2)c(OC)c1OC.Cl (centres undefined)
Percent Effect (30.3 µM, […]): 4.713% | Percent Effect (10 mM, 10 mM as filed; unlikely as a test dose): -54.3%

COc1cc(CNCC(O)c2ccc(C)cc2)cc2c1OCCO2.Cl (centres undefined)
Percent Effect (30 µM, 30.03 µM): 42.56%

COc1cc(CNC(C)Cn2cccn2)cc2c1OCO2.Cl (centres undefined)
Percent Effect (30.3 µM, […]): -1.111%

COc1cc(CNCC(O)c2ccc(C)cc2)cc2c1OCO2.Cl (centres undefined)
Percent Effect (30.3 µM, […]): 100.7%

COc1cc(CNC(C)Cn2ccnc2)cc2c1OCO2.Cl (centres undefined)
Percent Effect (30.3 µM, […]): 4.669%

COc1cc(CNCC(O)c2cccc(F)c2)cc2c1OCO2.Cl (centres undefined)
Percent Effect (30.3 µM, […]): 81.63%

COc1cc(CNCC(O)c2ccc(F)c(F)c2)cc2c1OCO2 (centres undefined)
Percent Effect (30 µM, 30.03 µM): 4.493%

Cl.Cl.c1cncc(COC[C@@H]2CCC[C@@]23CNCCO3)c1
Percent Effect (30.3 µM, […]): -44.98%

CC(C)N1CCC2(CC1)C(=O)N(CCN(C)C)c1ccccc12.O=C(O)C(F)(F)F.O=C(O)C(F)(F)F
Percent Effect (30.3 µM, […]): 5.685%

O=C(O)C(F)(F)F.O=C(O)C(F)(F)F.O=C(O)C(F)(F)F.c1ccc(CN2CC[C@@H]3[C@@H](CO[C@@H]3CNc3ncccn3)C2)nc1
Percent Effect (30.3 µM, […]): -6.943%

COc1ccc(CN2C[C@@H]3OCCN(c4ncccn4)[C@@H]3C2)cc1.O=C(O)C(F)(F)F.O=C(O)C(F)(F)F
Percent Effect (30 µM, 30.03 µM): -40.73%

COc1cc2nc(NCc3ccc(C)nc3)nc(N)c2cc1OC
Percent Effect (30.3 µM, […]): 100.6%

O=C(C[C@@H]1COC[C@H]2CN(C3CCC3)C[C@@H]12)NCc1cccnc1.O=C(O)C(F)(F)F.O=C(O)C(F)(F)F
Percent Effect (30.3 µM, […]): 12.19%

COc1ccc(CCNCc2c(C)nn(C)c2N(C)C)cc1OC.Cl
Percent Effect (30.3 µM, […]): -31.69%

O=C(c1ccc(Cl)cc1-n1cnnn1)N1CCC2(CC1)OCCO2
Percent Effect (30 µM, 30.03 µM): -30.99%

O=C(c1cnn2c1OCCC2)N1CCC2(CC1)OCCO2
Percent Effect (30 µM, 30.03 µM): 55.16%

O=C(c1ccccc1-n1cnnn1)N1CCC2(CC1)OCCO2
Percent Effect (30 µM, 30.03 µM): -25.19%

Cn1ccnc1NC[C@@H]1CCC[C@@H]2CN(Cc3cccnc3)C[C@@H]21.O=C(O)C(F)(F)F
Percent Effect (30.3 µM, […]): -5.749%

CN1C[C@H](NC(=O)c2cscn2)[C@@H]2OCCC[C@@H]21.O=C(O)C(F)(F)F
Percent Effect (30.3 µM, […]): -88.97%

COCCNC(=O)[C@@]12CCO[C@@H]1CCN(Cc1ccncc1)C2.O=C(O)C(F)(F)F.O=C(O)C(F)(F)F
Percent Effect (30 µM, 30.03 µM): 13.68%

c1ccc(CO[C@H]2C[C@@H]3CN(Cc4cccnc4)C[C@@H]3C2)cc1
Percent Effect (30.3 µM, […]): 51.09%

Cc1ncc(CN2C[C@H]3C[C@H](OCc4ccccc4)C[C@H]3C2)cn1
Percent Effect (30.3 µM, […]): 6.96%

c1ccc(CO[C@H]2C[C@@H]3CN(Cc4cncnc4)C[C@@H]3C2)cc1
Percent Effect (30.3 µM, […]): -7.208%

CN(C)CCN1CCN(Cc2nccs2)Cc2cccnc21.O=C(O)C(F)(F)F.O=C(O)C(F)(F)F.O=C(O)C(F)(F)F
Percent Effect (30.3 µM, […]): -78.15%

O=C(NCCc1ccccn1)[C@@]12CCO[C@@H]1CCN(C1CCC1)C2.O=C(O)C(F)(F)F.O=C(O)C(F)(F)F
Percent Effect (30.3 µM, […]): 7.888%

O=C(O)C(F)(F)F.O=C(O)C(F)(F)F.c1ccc(OCC2C[C@@H]3[C@@H](C2)OCCN3CC2CCOCC2)nc1 (some centres undefined)
Percent Effect (30.3 µM, […]): -46.45%

CC(C)c1nc(CC(=O)N2CCN(C)CC2c2ccccc2)cs1 (centres undefined)
Percent Effect (30 µM, 30.03 µM): -91.57%

CCN1CCN(Cc2csc(C(C)C)n2)CC1
Percent Effect (30.3 µM, […]): 81.77%

CCN1CCN(Cc2nc(CC(C)C)no2)CC1
Percent Effect (10 µM): -12.44%

COCCCNc1c(C#N)c2c(c3nncn13)CN(C)CC2.Cl
Percent Effect (30 µM, 30.03 µM): -37.83%

Cl.Cl.c1ccc(COC[C@H]2CCC[C@@]23CNCCO3)nc1
Percent Effect (30.3 µM, […]): -51.33%

O=C(O)C(F)(F)F.O=C(O)C(F)(F)F.c1cnc(N2CCO[C@H]3CN(CC4CCOCC4)C[C@H]32)nc1
Percent Effect (30.3 µM, […]): -91.37%

O=C(O)C(F)(F)F.c1cc(CN2CC[C@@H]3CN(c4cnccn4)C[C@@H]3C2)ccn1
Percent Effect (30.3 µM, […]): -4.355%

COc1cc(CNCC(O)c2ccccc2F)cc2c1OCO2 (centres undefined)
Percent Effect (30.3 µM, […]): 55.14%

COc1cc(CNC(C)Cn2ccnc2)cc2c1OCCO2 (centres undefined)
Percent Effect (30.3 µM, […]): -9.51%

COc1cc(CNCC(O)c2ccc(F)cc2F)cc2c1OCO2 (centres undefined)
Percent Effect (30.3 µM, […]): 68.01%

COc1cc(CNC(C)Cn2cccn2)cc2c1OCCO2.Cl (centres undefined)
Percent Effect (30.3 µM, […]): -12.29% | Percent Effect (10 mM, 10 mM as filed; unlikely as a test dose): -15.19%

Cc1nc(CN2CCN3C[C@H](Oc4cncnc4)C[C@H]3C2)cs1.O=C(O)C(F)(F)F.O=C(O)C(F)(F)F
Percent Effect (30.3 µM, […]): -64.45%

Cc1cnc(N2CC3(CCN(Cc4cccnc4)C3)C2)nc1.O=C(O)C(F)(F)F.O=C(O)C(F)(F)F
Percent Effect (30.3 µM, […]): -6.103%

O=C(O)C(F)(F)F.O=C(O)C(F)(F)F.c1cnc(N2CCN3C[C@H](Oc4cncnc4)C[C@H]3C2)nc1
Percent Effect (30.3 µM, […]): -14.25%

CCN1CCc2c(cccc2NC(=O)CN(C)C2CCSC2)C1 (centres undefined)
Percent Effect (30 µM, 30.03 µM): -20.21%

O=C(O)C(F)(F)F.c1cncc(CN2C[C@H]3CCC[C@@H](CNc4cnccn4)[C@H]3C2)c1
Percent Effect (30.3 µM, […]): -2.256%

Cc1ccc(CN2CC[C@]3(C[C@H](OCc4ccccn4)CO3)C2)o1.O=C(O)C(F)(F)F.O=C(O)C(F)(F)F
Percent Effect (30 µM, 30.03 µM): 4.871%

O=C(Cc1c[nH]c2ccccc12)N1CCC(Nc2ccccc2)CC1
Percent Effect (30.3 µM, […]): -16.2%

O=C(c1cc2cc(F)ccc2[nH]1)N1CCC(Nc2ccc(F)cc2)CC1
Percent Effect (30.3 µM, […]): 86.11%

O=C(c1ccc2c(c1)COC2)N1CCC(Nc2ccccc2)CC1
Percent Effect (30 µM, 30.03 µM): 15.22%

O=C(O)C(F)(F)F.O=C(O)C(F)(F)F.O=C(O)C(F)(F)F.c1cc(CN2CCO[C@H]3[C@H](OCCN4CCCC4)CC[C@@H]32)ccn1
Percent Effect (30.3 µM, […]): -7.413%

C[C@H]1C[C@H]2CN(Cc3ccccn3)CC[C@@H]2O1.O=C(O)C(F)(F)F.O=C(O)C(F)(F)F
Percent Effect (30 µM, 30.03 µM): -2.942%

CCOCCN1C[C@@H]2CCCO[C@@H]2[C@H](NC(=O)c2cnoc2C)C1.O=C(O)C(F)(F)F
Percent Effect (30.3 µM, […]): -87.51%

O=C(c1csc(-c2ncccn2)n1)N1CCN2CCCCC2C1 (centres undefined)
Percent Effect (30 µM, 30.03 µM): 9.676%

O=C(Cc1csc(-c2ncccn2)n1)N1CCN2CCCCC2C1 (centres undefined)
Percent Effect (30 µM, 30.03 µM): -4.944%

O=C(Cc1ccc(-n2cccn2)cc1)N1CCN2CCCCC2C1 (centres undefined)
Percent Effect (30 µM, 30.03 µM): 56.58%

CCS(=O)(=O)N1CCc2ccc(NC(=O)Nc3cccc(C#N)c3)cc21
Percent Effect (30 µM, 30.03 µM): 29.43%

O=C(O)C(F)(F)F.O=C(O)C(F)(F)F.O=C1CC[C@@H]2[C@@H](CCN2Cc2ccccn2)N1CC1CC1
Percent Effect (30.3 µM, […]): 9.459%

CC(N)Cc1ccccc1Sc1ccccc1.O=C(O)/C=C\C(=O)O (centres undefined)
Percent Effect (30 µM, 30.03 µM): 99.41%

CNC(C)Cc1ccccc1Sc1ccc(O)cc1.Cl (centres undefined)
Percent Effect (30 µM, 30.03 µM): -13.84%

CC(N)Cc1ccccc1Sc1ccc(O)cc1.CC(N)Cc1ccccc1Sc1ccc(O)cc1.O=C(O)C(=O)O (centres undefined)
Percent Effect (30 µM, 30.03 µM): 73.02%

O=C(O)C(F)(F)F.O=C(O)C(F)(F)F.c1cncc(O[C@H]2CC[C@H]3[C@H]2OCCN3C2CCCC2)c1
Percent Effect (30 µM, 30.03 µM): -21.55%

CN(C)[C@@H]1CN(C(=O)Cc2cccs2)[C@@H]2CCCO[C@H]12.O=C(O)C(F)(F)F
Percent Effect (30.3 µM, […]): -91.09%

COCCN1CC[C@]2(CN(Cc3cccnc3)C[C@H]2C)C1=O.O=C(O)C(F)(F)F.O=C(O)C(F)(F)F
Percent Effect (30.3 µM, […]): -47.24%

CN1C(Cn2cccn2)C[C@@H]2CN(Cc3cccnc3)CC[C@@H]21.O=C(O)C(F)(F)F.O=C(O)C(F)(F)F.O=C(O)C(F)(F)F.O=C(O)C(F)(F)F (some centres undefined)
Percent Effect (30.3 µM, […]): -14.63%

COCCN1CCO[C@@H]2CN(S(=O)(=O)c3cccnc3)C[C@@H]2C1.O=C(O)C(F)(F)F.O=C(O)C(F)(F)F
Percent Effect (30.3 µM, […]): -14.72%
